CaV13 ICDI inh = Disruptors of the CACNA1D IQ motif to Ca2+-dependent inactivation inhibitor domain association, primary screening, Förster resonance energy transfer in intact living …. HEK cells, CFP/YFP FRET ICDI-IQ, plate reader, 10 min; percent FRET-ratio fall versus neutral wells. inhibition, % at 12.3 µM. actives 0.098% (n = 340,000);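 active means mean replicate inhibition of at least 30% and at least 1% of replicates passing that level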
DSG3 Ab inh = inhibitors of pemphigus antibody binding to DSG3, primary screen, biochemical, bead-based, flow cytometry, scFv-GFP. DSG3-coupled beads, scFv-anti-DSG3-GFP binding; hits give low values. actives 0.48% (n = 310,000). Desmoglein-3 (Homo sapiens), P32926. binding (percent of control), % at 10 µM;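 active means binding more than 3 SD below its plate's average and above zero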;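 further: hits lower antibody fragment binding to DSG3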
NSD2 inh = NSD2 histone methyltransferase inhibitors, primary screen, biochemical, AlphaScreen, single concentration, set 2. AID 743445, 2014. inhibition, % at 12.5 µM. NSD2 peptide methylation, 120 min. Histone-lysine N-methyltransferase NSD2 (Homo sapiens), O96028. actives 0.54% (n = 310,000); in the data active means inhibition above about 50%
ATG4B inhibitor = ATG4B protease inhibitors, primary screen, biochemical, fluorescence, uHTS; ATG4B cleavage of LC3-PLA2, NBD-HPC fluorescence, 1 h; inhibition, % at 8.33 µM; actives 0.51% (n = 340,000); in the data active means inhibition above about 40%
Target sequence (Q9Y4P1 whole entry, looked up): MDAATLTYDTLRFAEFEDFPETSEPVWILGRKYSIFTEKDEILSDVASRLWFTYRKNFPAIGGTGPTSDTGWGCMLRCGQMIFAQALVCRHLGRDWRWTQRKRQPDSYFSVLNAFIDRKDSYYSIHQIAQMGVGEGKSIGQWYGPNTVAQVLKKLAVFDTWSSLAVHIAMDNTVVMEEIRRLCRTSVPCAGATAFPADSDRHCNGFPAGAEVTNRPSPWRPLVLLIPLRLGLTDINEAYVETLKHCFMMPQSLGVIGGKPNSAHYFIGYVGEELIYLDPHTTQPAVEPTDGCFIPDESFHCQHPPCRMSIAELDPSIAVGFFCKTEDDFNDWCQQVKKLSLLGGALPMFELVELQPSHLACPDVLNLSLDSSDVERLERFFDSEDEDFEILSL
Vif imaging = HIV Vif self-association inhibitors, primary screen, imaging, HEK293T, single point; inhibition, % at 7.49 µM; actives 0.35% (n = 340,000); HEK293T cells, Vif self-association by quenched fluorescence, 24 h; in the data active means inhibition above about 50%, passing the limit was not always enough
Glyco luc inh = increase of ERlucT glycosylation luciferase signal, primary screen, N-linked glycosylation inhibitor project, D54 ERlucT cells, luminescence, set 2 | D54 ERlucT glycosylation luciferase reporter, 24 h; percent of 100 nM tunicamycin response | reporter increase, % at 12.5 µM | actives 0.23% (n = 360,000) | AID 588692, 2011;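 active means mean luciferase reporter signal, scaled so untreated is 0 and the glycosylation-blocking control 100, at or above a set limit in every replicate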;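 further: luciferase carries N-glycosylation sites so blocking glycosylation raises the light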
A number is an active result; - = inactive; ? = inconclusive; . = no result shown; + = active, no number. Only some compounds are listed: those with a hit (about 1.9% of all), similar ones and a draw of the others.

SMILES	CaV13 ICDI inh	DSG3 Ab inh	NSD2 inh	ATG4B inhibitor	Vif imaging	Glyco luc inh
COc1ccc(CN(C)c2ncnc3sccc23)c(OC)c1OC	-	-	-	-	-	30.3
COc1ccc(S(=O)(=O)N2CCN(Cc3cc(OC)c(O)c(OC)c3)CC2)cc1	-	-	-	-	-	-
O=C1c2ccccc2S(=O)(=O)c2cc(N3CCC(C(=O)N4CCCCC4)CC3)ccc21	+	.	.	-	.	.
Cc1noc(C)c1COc1ccc(C(=O)NNC(=O)c2ccccc2)cc1	-	-	-	-	-	-
COC(=O)C1=C(C)N(Cc2ccco2)C(=O)/C1=C\c1ccc(N(C)C)cc1	-	-	-	-	71.0	-
COc1ccc(-c2csc(NCCn3c(C)nc4cc(C(F)(F)F)ccc43)n2)cc1	-	-	.	-	-	-
Cc1ccc(S(=O)(=O)[N-]c2nc3ccccc3nc2-n2cc[n+](Cc3ccccc3)c2)cc1	-	-	-	-	-	42.8
C[C@H](CO)N1C[C@H](C)[C@@H](CN(C)S(=O)(=O)c2cn(C)cn2)Oc2cc(Br)ccc2S1(=O)=O	-	-	.	.	-	-
O=C1[C@@H]2Cc3c([nH]c4ccccc34)C(c3ccc([N+](=O)[O-])cc3)N2C(=O)CN1C1CC1 (stereo partly drawn)	-	-	-	-	-	43
CC1CC2=C(NC(=S)NC2c2ccccc2F)/C(=C/c2ccccc2F)C1 (stereo not drawn)	-	17	-	-	-	-
COc1ccc2c(c1)OC[C@H]1[C@H]2N2C(=O)c3ccccc3NC(=O)[C@@]2(C)[C@H]1c1ccccc1	-	-	.	-	-	-
O=C(NC1CC1)c1cc(-c2ccco2)nc2ccccc12	.	72	-	-	-	-
C/C(=N/NC(=O)c1cn(-c2cccc(C)n2)cn1)c1ccc(C)cc1	-	-	-	-	-	-
CN1CCC(NC(=O)c2cccc(Oc3ccccc3)c2)CC1	-	-	-	-	-	-
CCN1/C(=C/c2ccc3cc(C)ccc3[n+]2CC)Sc2ccccc21	-	-	-	-	-	-
COc1cccc(NC(=O)C2(C)CCN2C(=O)Cc2ccc(-c3ccccc3)cc2)c1 (stereo not drawn)	-	.	-	.	-	-
O=C(Nc1nccs1)c1cccc(N2C(=O)C3C4C=CC(C4)C3C2=O)c1 (stereo not drawn)	-	-	-	-	-	-
O=C(NCCCN1CCCC1)c1ccc(CS(=O)(=O)c2ccc(Cl)cc2)o1	-	-	-	-	-	-
CC(/C=C1\SC(=S)N(CCCC(=O)Nc2ccc(C(=O)O)c(O)c2)C1=O)=C\c1ccccc1	.	.	.	41	.	.
CCCn1c(=O)c2[nH]c(-c3ccc(OCC(=O)Nc4ccc(C#N)cc4)cc3)nc2n(CCC)c1=O	-	-	.	-	94	-
CN(Cc1ccccc1)S(=O)(=O)c1ccc(C(=O)Nc2nnc(C3CC3)o2)cc1	.	58	.	-	.	-
Cc1cc(C(=O)Nc2c(C)cccc2C)n(-c2ccccc2)n1	-	-	.	-	-	-
Cc1ccccc1S(=O)(=O)Nc1nc2ccccc2nc1NCCO	-	-	-	-	52	-
O=C(Nc1ccc(S(=O)(=O)Nc2nccs2)cc1)C1CC(=O)N(c2ccc(Cl)cc2)C1 (stereo not drawn)	-	-	-	-	-	-
COC(=O)c1ccc(N2CCOCC2)c(NC(=O)c2ccc3c(c2)OCO3)c1	-	-	-	-	-	-
SMILES	CaV13 ICDI inh	DSG3 Ab inh	NSD2 inh	ATG4B inhibitor	Vif imaging	Glyco luc inh
N=c1oc2ccccc2cc1-c1nc(-c2ccccc2)cs1	-	-	-	-	-	-
COc1ccc(C(=O)NNC(=O)C(=O)Nc2cccc3ccccc23)cc1	-	?	-	-	-	-
N#Cc1c2ccc(O)cc2n2ccccc12	+	-	-	-	-	-
Cc1cc(C)cc(C(=O)OCC(=O)Nc2ncccn2)c1	-	-	-	-	56	-
C[C@]12CCC(=O)C=C1CC[C@@H]1[C@@H]2[C@@H](O)C[C@@]2(C)[C@H]1CC[C@]2(O)C(=O)CO	-	-	.	-	-	-
Cc1cc(OCC(F)(F)C(F)(F)C(F)(F)C(F)(F)C(F)(F)C(F)F)nc(N)n1	-	-	-	-	-	-

Source: PubChem
